KCNQ2 block = inhibitors of rat KCNQ2 potassium channel | O88943 | B-score at 10 µM | hit rate 1.1% among 310,000 | CHO-K1 KCNQ2, FluxOR thallium flux, 20 min; active compounds read low | AID 2156;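 active means fluorescence ratio B-score at most minus 3 library SDs, with starting brightness B-score within 2 library SDs, cut at about -5.5 in these data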
Target sequence (O88943 whole entry, looked up): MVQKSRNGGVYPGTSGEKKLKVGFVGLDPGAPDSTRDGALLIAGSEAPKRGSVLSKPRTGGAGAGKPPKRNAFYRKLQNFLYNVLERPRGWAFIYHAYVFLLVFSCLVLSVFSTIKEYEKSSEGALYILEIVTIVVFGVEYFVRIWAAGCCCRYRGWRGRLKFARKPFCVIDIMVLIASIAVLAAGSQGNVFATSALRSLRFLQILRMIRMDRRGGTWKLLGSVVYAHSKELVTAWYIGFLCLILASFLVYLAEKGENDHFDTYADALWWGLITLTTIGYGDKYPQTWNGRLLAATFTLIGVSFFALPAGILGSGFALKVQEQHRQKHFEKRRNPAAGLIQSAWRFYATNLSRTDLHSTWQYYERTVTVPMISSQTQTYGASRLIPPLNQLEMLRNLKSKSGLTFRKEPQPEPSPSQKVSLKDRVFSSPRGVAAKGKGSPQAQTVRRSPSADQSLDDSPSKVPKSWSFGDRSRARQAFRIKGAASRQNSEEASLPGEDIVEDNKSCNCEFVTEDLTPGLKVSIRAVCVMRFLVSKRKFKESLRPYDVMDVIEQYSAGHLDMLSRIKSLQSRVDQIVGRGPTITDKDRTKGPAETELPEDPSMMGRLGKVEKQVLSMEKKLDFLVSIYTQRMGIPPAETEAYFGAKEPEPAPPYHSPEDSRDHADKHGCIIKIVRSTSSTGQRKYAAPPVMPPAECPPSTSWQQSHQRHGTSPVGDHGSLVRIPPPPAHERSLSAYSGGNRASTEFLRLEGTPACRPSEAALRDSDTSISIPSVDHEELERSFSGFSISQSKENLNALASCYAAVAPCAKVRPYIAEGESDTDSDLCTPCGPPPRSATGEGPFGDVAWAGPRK
KCNQ2 enhance = potentiators of rat KCNQ2 potassium channel. B-score at 10 µM. hit rate 0.54% among 310,000. CHO-K1 KCNQ2, FluxOR thallium flux fluorescence; active compounds read high;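 active means fluorescence ratio B-score at least 3 SD of library B-scores, with initial fluorescence B-score within 3 of them, cut at about 5.3 in these data; same plate scores as AID 2156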;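 further: B-score of peak minus minimum over baseline fluorescence ratio after K+ and Tl+ stimulus; positive B-score means potentiation of KCNQ2 with more thallium influx and brighter signal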
Kir21 confirm = confirmation of mouse Kir2.1 potassium channel inhibitors | shares compounds with KCNQ2 enhance | Kir2.1-expressing cells, FluxOR thallium flux fluorescence; active compounds read low | Tl flux remaining, % of negative control (active compounds read low), % at 10 µM | hit rate 41% among 2,300 | AID 2032;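 active means Primary-screen hit whose thallium flux fell at least 3 control SD below untreated wells in both duplicates, with normal baseline fluorescence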;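 further: 0% = blank wells without stimulus and 100% = stimulated no-compound controls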
HEK293 Tl flux = alters thallium flux in parental HEK293 cells, Kir2.1 counter-screen; shares compounds with KCNQ2 enhance; FluxOR thallium flux fluorescence; 0% = unstimulated blank wells; FluxOR signal as % of negative control (100 = no effect), % at 10 µM; hit rate 19% among 2,300; AID 2105;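 active means dye signal at least 3 control SD above or below untreated wells in both duplicates, raw fluorescence within 3, either direction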;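 further: percent is based on the flux ratio of peak minus minimum fluorescence over baseline F0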
CHO-K1 ctr = parental CHO-K1 activity in KCNQ2 potentiator counter-screen; activity increase over 3SD of controls, % at 10 µM; AID 2282; parental CHO-K1 cells, FluxOR thallium flux fluorescence; zero = vehicle mean+3SD, 100% = vehicle-minus-blank window; hit rate 43% among 1,200; shares compounds with KCNQ2 enhance;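 active means signal rise of at least 3 SD above the untreated control mean, in both duplicate wells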;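 further: counter screen of KCNQ2 potentiator hits so any rise reflects channel-independent effects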
KCNQ1 sel pot = selectivity of KCNQ2 potentiators: effect on human KCNQ1. shares compounds with KCNQ2 enhance. hit rate 28% among 1,200. CHO KCNQ1 stable, FluxOR thallium flux fluorescence; beyond 3SD, as % of vehicle-control signal. AID 2283. activation over 3SD threshold, % at 10 µM;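 active means fluorescence ratio rise of at least 3 SD of vehicle wells above their mean, in both replicate wells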;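 further: 0% = vehicle mean plus 3 SD and 100% = vehicle minus unstimulated blank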
KCNQ2 pot conf = rat KCNQ2 channel potentiator confirmation. potentiation, less the hit threshold, % at 10 µM. hit rate 68% among 1,200. AID 2287. shares compounds with KCNQ2 enhance. CHO-KCNQ2 cells, FluxOR thallium flux fluorescence;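 active means fluorescence ratio rising 3 SD or more over the vehicle control mean in both replicates, plus primary screen hit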;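 further: peak minus minimum thallium fluorescence divided by baseline after K/Tl stimulus; 0% = vehicle mean plus 3 SD and 100% = vehicle minus unstimulated blank difference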
Kir2-1 sel = mouse Kir2.1 off-target activity of KCNQ2 potentiators. shares compounds with KCNQ2 enhance. HEK293 Kir2.1, FluxOR thallium flux fluorescence. activity over 3SD threshold, % at 10 µM. hit rate 2% among 1,200;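 active means fluorescence ratio rise of at least 3 SD above the vehicle-control mean, seen in both replicates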;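 further: 0% = vehicle mean plus 3 SD and 100% = vehicle minus no-stimulus blank window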
KCNQ2 W236L MoA = KCNQ2 potentiators acting on retigabine-insensitive rat KCNQ2 W236L mutant; AID 2558; shares compounds with KCNQ2 enhance; CHO KCNQ2-W236L, automated patch clamp current; hit rate 10% among 940; current increase over 3SD of negative controls (%), active compounds read high, % at 25 µM;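 active means current increase at least 3 SD of the untreated controls above them in both duplicate recordings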
The depositor's hits bear a star; i = inactive; · = no result given. Only some compounds are listed: those with a hit (about 1.6% of all), similar ones and a draw of the others.

SMILES	KCNQ2 block	KCNQ2 enhance	Kir21 confirm	HEK293 Tl flux	others
CCOc1cc(C)c(C(C)C)cc1S(=O)(=O)N1CC(C)OC(C)C1 (configuration not stated)	i	0.1	·	·
O=C(COc1cccc2ccccc12)Nc1ccc(Cl)cc1C(=O)O	i	7.2*	i	129%*	CHO-K1 ctr=-2;KCNQ1 sel pot=-1;KCNQ2 pot conf=23*;Kir2-1 sel=-31;KCNQ2 W236L MoA=i
c1ccc(CNc2ncnc3ccccc23)cc1	i	1.1	·	·
CCC1=NN(C(=O)c2ccc(Cl)cc2)C(O)(c2ccccc2)C1 (configuration not stated)	i	4.6	·	·
Cc1ccc(CN=C(Nc2ccccc2)NC2CCCCC2)cc1	i	·	60%*	i
COc1ccc(OC)c(NC(=O)C2CC2c2ccccc2)c1 (configuration not stated)	i	19*	i	72%*	CHO-K1 ctr=-5;KCNQ1 sel pot=8.9*;KCNQ2 pot conf=59*;Kir2-1 sel=-38;KCNQ2 W236L MoA=i
Nc1nc(CSc2ccccn2)nc(Nc2ccccc2)n1	i	5.5*	i	i	CHO-K1 ctr=-9;KCNQ1 sel pot=-20;KCNQ2 pot conf=-11;Kir2-1 sel=-39
C=CCc1ccccc1OCCNCc1ccccc1	i	·	32%*	i
Cc1nc(SCC(=O)OCc2ccccc2)c(C#N)c(-c2ccccc2)c1C(=O)Nc1ccccc1	i	·	·	·
Cc1cc(C)c[n+](-c2[nH]c(=O)sc2/C=N/N=C(\N)[S-])c1	i	0.25	·	·
Clc1cccc(Cl)c1COn1nnc2ccccc21	i	·	·	·
O=C(CSc1c2c(nc3cc(Cl)ccc13)CCCC2)NCc1ccco1	i	·	57%*	i
Nc1nc2ccccc2n1CCOc1ccc(Br)cc1	i	·	20%*	130%*
C=CCNC(=S)Nc1sc2c(c1C(=O)OCC)CC(C(C)C)OC2 (configuration not stated)	i	8.8*	i	197%*	CHO-K1 ctr=22*;KCNQ1 sel pot=84*;KCNQ2 pot conf=14*;Kir2-1 sel=-31;KCNQ2 W236L MoA=i
COc1ccc(CCNC(=O)c2cccc(C(=O)NCCc3ccc(OC)cc3)n2)cc1	i	·	·	·
CC(C)(C)c1ccc(OCC(=O)NCc2ccco2)c(Br)c1	i	5.4*	i	i	CHO-K1 ctr=-11;KCNQ1 sel pot=-13;KCNQ2 pot conf=4.0*;Kir2-1 sel=-36;KCNQ2 W236L MoA=i
CCN(CC)c1ccc(/C=N/N2C(C)CCCC2C)c(O)c1 (configuration not stated)	i	·	·	·
CC(C)CN(CC(C)C)S(=O)(=O)N1CCC(C(=O)NCc2ccc3c(c2)OCO3)CC1	i	4.8	·	·
O=S(=O)(NCc1csc(-c2cccs2)n1)c1cccc(C(F)(F)F)c1	i	0.03	42%*	i
O=C(NC(=S)Nc1ccccc1)c1ccc(Br)o1	i	8.2*	i	162%*	CHO-K1 ctr=130*;KCNQ1 sel pot=-19;KCNQ2 pot conf=35*;Kir2-1 sel=-24;KCNQ2 W236L MoA=i
Cc1cccc(CS(=O)(=O)c2ncc(Cl)c(C(=O)Nc3c(C)cccc3C)n2)c1	i	·	i	i
Cc1ccc(NC(=S)N2CCC(NC(=O)c3ccc(C)cc3)CC2)cc1	i	·	·	·
CN(CC(=O)Nc1ccc(Cl)cc1)C(=O)CCc1nc2sc3c(c2c(=O)[nH]1)CCCC3	i	0.14	·	·
Cc1ccc(NC(=O)c2cccc(S(=O)(=O)N(C)C3CCCCC3)c2)nc1	i	·	·	·
O=C(Cc1ccsc1)NNC(=O)c1ccccc1Cl	i	·	·	·
SMILES	KCNQ2 block	KCNQ2 enhance	Kir21 confirm	HEK293 Tl flux	others
Cc1ccc(NC(=O)CCn2c(=O)c3cccn3c3ccccc32)cc1C	i	·	·	·
CC(C)C(=O)N1CCN(c2ccccc2NC(=S)NC(=O)c2ccco2)CC1	i	0.68	·	·
C/C(=N\NC(=O)C1COc2ccccc2O1)c1ccc(N2CCOCC2)cc1 (configuration not stated)	i	9.2*	i	i	CHO-K1 ctr=26*;KCNQ1 sel pot=-14;KCNQ2 pot conf=-20;Kir2-1 sel=-35
O=C(NCCN1C(=O)S/C(=C\c2cccnc2)C1=O)C1=NN(c2ccccc2)C(=O)CC1	i	0.33	·	·
COCCN1CCN(C(=O)c2cc(COc3cc(C)ccc3C)on2)CC1	i	1.1	·	·
CCCc1nc(SCC(=O)NCc2ccco2)c2c(=O)n(C)c(=O)n(C)c2n1	i	2.5	·	·
Cc1cccc(NC(=O)c2cc([N+](=O)[O-])ccc2N2CCCCC2)n1	i	·	·	·
COC(=O)c1ccc(OC(=O)c2ccccc2F)cc1	i	1.6	·	·
Cc1ccc2cc(C#N)c(NCCNC(=S)NCCCN(C)C)nc2c1C	i	·	·	·
O=C(COC(=O)C1CC(=O)N(Cc2ccco2)C1)c1ccc(OC(=O)c2ccccc2)cc1 (configuration not stated)	i	0.01	i	i
CCOc1ccc(-c2cc(N3C(=O)Nc4ccccc4N3O)n[nH]2)cc1	i	0.35	·	·
CCn1ncc(CN2CCC(Oc3cc(C(=O)NC4CC4)ccc3OC)CC2)c1C	i	·	·	·
Clc1ccc(Nc2ccc(Cl)nn2)cc1	i	6.6*	i	i	CHO-K1 ctr=17*;KCNQ1 sel pot=36*;KCNQ2 pot conf=14*;Kir2-1 sel=-33;KCNQ2 W236L MoA=25%*
N#Cc1c(N)c2ccccn2c1C(=O)c1ccc(Br)cc1	i	0.02	·	·
COc1ccc(Nc2nc3ccccc3nc2-n2nc(C)cc2C)cc1	i	·	·	·
CC1(C)CC(c2nc(-c3ccc(Br)cc3)cs2)CCS1 (configuration not stated)	i	·	·	·
CCOC(=O)c1c(-c2ccc(C)o2)csc1NC(=S)NC(=O)N(C)C	i	15*	i	314%*	CHO-K1 ctr=-10;KCNQ1 sel pot=-18;KCNQ2 pot conf=34*;Kir2-1 sel=-8;KCNQ2 W236L MoA=59%*
COc1ccc(-c2csc(N=C(N)N)n2)cc1	i	1.3	·	·
COc1ccc(C(=O)N(CCc2ccccc2)Cc2ccccc2)cc1S(=O)(=O)N1CCOCC1	i	·	·	·
Cc1c(C(=O)C(=O)NCC2CCCO2)c2ccccc2n1C (configuration not stated)	i	·	·	·
CCn1c(COC(=O)CNC(=O)c2ccccc2F)nc2cc(S(=O)(=O)N(C)C)ccc21	i	·	·	·
O=C(COC(=O)c1cc(-c2ccc(F)cc2)nc2ccccc12)NCC1CCCO1 (configuration not stated)	i	1.1	·	·

Assay outcomes (PubChem)
